PubChem BioAssay AID434970 (Sanford-Burnham Center for Chemical Genomics, 2010)
The whole screen tested about 11,000 compounds, of which about 310 (2.8%) were called active. No stated cut-off is given here; in the data, active means activity change below about -85%; inactive means the rest. The full list was thinned out, with actives kept by preference.

These molecules were tested on intestinal alkaline phosphatase [Mus musculus] (assay: activators of mouse IAP, confirmation, biochemical, luminescence, single concentration (AID 434970)). Settings: purified mouse IAP, CDP-Star luminescence, 30 min, at 10 µM; activation factor: measured here: IAP activation factor, stronger effect = higher value; activity change, negative = activation: stronger effect = lower value.
For `COc1ccc2c(c1OC)C(=O)N(c1ccc(C)c(C)c1)C2=O`, the activation factor was 0.976 and the activity change, negative = activation was 2.45% (inactive).
For `N#Cc1c(-c2ccc(Cl)cc2)ccn2nc(CCC(=O)O)nc12`, the activation factor was 1.15 and the activity change, negative = activation was -15.3% (inactive).
For `Cc1cc(C)c(CN2CCN(C(=O)Cn3cnc(C(=O)Nc4ccc(C)c(C)c4)n3)CC2)c(C)c1`, the activation factor was 1.13 and the activity change, negative = activation was -13.2% (inactive).
For `Cc1ccc(-c2cc(-c3ccccc3)c3c(N)c(S(C)(=O)=O)sc3n2)cc1`, the activation factor was 0.966 and the activity change, negative = activation was 3.45% (inactive).
In the case of `COCC(=O)NC1CC2CCCC(C1)N2Cc1ccccc1` (centres undefined), the activation factor is reported as 1.08 and the activity change, negative = activation is reported as -8.2% (inactive).
For `CSc1cccc(NC(=O)NCc2cccc(CNC(=O)Nc3cccc(SC)c3)c2)c1`, the activation factor was 1.62 and the activity change, negative = activation was -61.9% (inactive).
`O=C(Nc1cccc(Cl)c1)Nc1nc(-c2ccccc2)cs1` was tested, and the activation factor was 2.16 and the activity change, negative = activation was -116% (active).
For `CCOC(=O)c1cccc(NC(=O)Nc2ccc(OCC)cc2)c1`, the activation factor was 1.88 and the activity change, negative = activation was -87.6% (inactive).
For `Cc1ccc(S(=O)(=O)NNC(=O)C2CCN(Cc3ccccc3)CC2)cc1`, the activation factor was 0.94 and the activity change, negative = activation was 6% (inactive).
`CCOC(=O)c1ccc(NC(=O)Nc2ccc(F)cc2)cc1` was tested, and the activation factor was 1.67 and the activity change, negative = activation was -66.6% (inactive).
In the case of `CCCCCCNC(=O)N[C@@H](C(=O)NCCC[C@H]1CN2C(=NC[C@@H]2Cc2ccccc2)N1CCc1cccc(OC)c1)C(C)C`, the activation factor is reported as 3.11 and the activity change, negative = activation is reported as -211% (active).
In the case of `CCn1cc(CN2CCC(C(=O)Nc3cccc(-c4cccc(F)c4)c3)CC2)cn1`, the activation factor is reported as 2.66 and the activity change, negative = activation is reported as -166% (active).
With `Cc1cccc(C2=NN(c3ccc(Br)cc3)[C@@H](C(=O)N3CCOC3=O)[C@@H]2C)c1` the activation factor was 0.974 and the activity change, negative = activation was 2.65% (inactive).
With `O=C(CSc1nc2cccnc2n1Cc1ccccc1)N1CCCC1` the activation factor was 1.07 and the activity change, negative = activation was -7.2% (inactive).
For `Cn1c(-c2ccc(F)cc2)cnc1NCc1cccc(F)c1`, the activation factor was 0.905 and the activity change, negative = activation was 9.55% (inactive).
In the case of `O=C(Nc1cccc(-c2cccc(Cl)c2)c1)C1CCN(C2CCC2)CC1`, the activation factor is reported as 3.94 and the activity change, negative = activation is reported as -294% (active).
For `CC(C)(C)N(NC(=O)Nc1ccc(Cl)c(Cl)c1)C(=O)c1ccccc1`, the activation factor was 3.95 and the activity change, negative = activation was -295% (active).
With `Cc1cc(C)nc(N2CCC(C(=O)NCc3cccc(C(F)(F)F)c3)CC2)n1` the activation factor was 0.95 and the activity change, negative = activation was 5.1% (inactive).
`COc1ccccc1NC(=O)c1cc(S(=O)(=O)N2CCOCC2)ccc1Cl` was tested, and the activation factor was 0.877 and the activity change, negative = activation was 12.2% (inactive).
In the case of `Cc1ccc(C)c(NS(=O)(=O)c2ccc3[nH]c(=O)oc3c2)c1`, the activation factor is reported as 0.111 and the activity change, negative = activation is reported as 88.9% (inactive).
In the case of `Cc1ccc(NC(=O)C2CCN(S(=O)(=O)c3ccc(N4CCCC4=O)cc3)CC2)cc1Cl`, the activation factor is reported as 1.79 and the activity change, negative = activation is reported as -79.3% (inactive).
In the case of `Cc1ccc(CN2CCC(C(=O)Nc3cccc(-c4cccc(F)c4)c3)CC2)o1`, the activation factor is reported as 1.48 and the activity change, negative = activation is reported as -48.2% (inactive).
`CC(NC(=O)CCSc1nc(-c2ccco2)cc(C(F)(F)F)n1)c1ccccc1` (centres undefined) was tested, and the activation factor was 0.94 and the activity change, negative = activation was 6% (inactive).
`Cc1ccc(NC(=O)N/C=C/c2ccccc2)cc1` was tested, and the activation factor was 1.56 and the activity change, negative = activation was -55.5% (inactive).
In the case of `Cc1cccc(CN2CCC(CNC(=O)Nc3ccc(F)c(Cl)c3)CC2)c1`, the activation factor is reported as 2.15 and the activity change, negative = activation is reported as -115% (active).
For `CSc1ccc(CN2CCC(n3nccc3NC(=O)CCCc3ccccc3)CC2)cc1`, the activation factor was 2.27 and the activity change, negative = activation was -126% (active).
In the case of `COCCNC(=O)CN(C)S(=O)(=O)c1ccc2c(c1)OCCO2`, the activation factor is reported as 0.928 and the activity change, negative = activation is reported as 7.15% (inactive).
In the case of `CCOC(=O)C1=C(C)N(C[C@@H]2CC[C@@H](Cc3ccc(-c4ccccc4)cc3)O2)C(=O)NC1c1ccc(C(F)(F)F)cc1` (some centres undefined), the activation factor is reported as 0.924 and the activity change, negative = activation is reported as 7.6% (inactive).
`CC(C)OC(=O)NCCOC(=O)Nc1cccc(Cl)c1` was tested, and the activation factor was 2.12 and the activity change, negative = activation was -112% (active).
With `Cc1cccc(NC(=O)NCCc2c[nH]c3ccccc23)c1` the activation factor was 1.72 and the activity change, negative = activation was -71.8% (inactive).
`COc1ccc2[nH]c3c(c2c1)CCN1C(=O)C(CC(=O)NCCN2CCOCC2)C[C@H](C(=O)N2CCOCC2)[C@@]31CCC1CCCC1` (some centres undefined) was tested, and the activation factor was 1.04 and the activity change, negative = activation was -4.1% (inactive).
For `C=CCNC(=O)c1nc2ccccc2s1`, the activation factor was 0.92 and the activity change, negative = activation was 8% (inactive).
With `COc1ccc(CCNC(=O)NC2CCCCC2)cc1` the activation factor was 0.976 and the activity change, negative = activation was 2.4% (inactive).
For `Cn1cccc1C(=O)OCC(=O)Nc1ccc2c(c1)CCC2`, the activation factor was 1.05 and the activity change, negative = activation was -5.05% (inactive).
`CCc1ccc(NC(=O)c2sccc2-n2cccc2)cc1` was tested, and the activation factor was 1.04 and the activity change, negative = activation was -4.35% (inactive).
In the case of `Cc1noc(C)c1S(=O)(=O)N1CCC(C(=O)NCCN2CCC(C)CC2)CC1`, the activation factor is reported as 1.01 and the activity change, negative = activation is reported as -1.4% (inactive).
`Cc1ccc(OC(F)F)c(NC(=O)Nc2cccc(C(F)(F)F)c2)c1` was tested, and the activation factor was 1.6 and the activity change, negative = activation was -60.4% (inactive).
For `CCCCSCCCNC(=O)Nc1ccc(C)c(C)c1`, the activation factor was 1.25 and the activity change, negative = activation was -24.7% (inactive).
For `Cc1ccc(NCc2nnc(SCC(=O)N3CCCc4ccccc43)o2)c(C)c1`, the activation factor was 1.02 and the activity change, negative = activation was -2.3% (inactive).
With `CC(=O)NC1CC2CCCC(C1)N2CC(=O)Nc1ccccc1` (centres undefined) the activation factor was 1.09 and the activity change, negative = activation was -9.05% (inactive).
With `CCSc1sccc1C1C(C#N)=C(N)N(c2cccnc2)C2=C1C(=O)CCC2` (centres undefined) the activation factor was 0.703 and the activity change, negative = activation was 29.8% (inactive).
`CCOc1ccc(-n2cc(C(=O)Nc3ccc(Cl)cn3)c3cc(OC)c(OC)cc3c2=O)cc1` was tested, and the activation factor was 0.946 and the activity change, negative = activation was 5.4% (inactive).
`O=C(NCC1CCN(Cc2cccc(Cl)c2)CC1)Nc1ccccc1Cl` was tested, and the activation factor was 2.17 and the activity change, negative = activation was -118% (active).
In the case of `COc1ccc2[nH]c3c(c2c1)CCN1C(=O)C(CC(=O)NCCCN(C)C)C[C@H](C(=O)N(C(C)C)C(C)C)[C@@]31C` (some centres undefined), the activation factor is reported as 1.14 and the activity change, negative = activation is reported as -13.9% (inactive).
With `Cc1ccc(NC(=O)Nc2cc(S(=O)(=O)N(C)C)ccc2C)cc1` the activation factor was 1.84 and the activity change, negative = activation was -83.7% (inactive).
With `CCOC(=O)Cn1cnc([N+](=O)[O-])n1` the activation factor was 0.92 and the activity change, negative = activation was 8% (inactive).
`CC(C)CCNC(=O)COc1ccc2c(c1)C(=O)CC(C)(C)O2` was tested, and the activation factor was 1 and the activity change, negative = activation was -0.15% (inactive).
With `CC(=O)c1cccc(NC(=O)NC2CC3CCCC(C2)N3CC(C)C)c1` (centres undefined) the activation factor was 1.22 and the activity change, negative = activation was -21.6% (inactive).
With `N#Cc1ccc(NC(=O)Nc2ccc(Cl)cc2)cc1` the activation factor was 1.73 and the activity change, negative = activation was -72.5% (inactive).
With `Cc1ccc(C)c(CN2CCC(CNC(=O)Nc3ccc(C)c(F)c3)CC2)c1` the activation factor was 2.16 and the activity change, negative = activation was -116% (active).
With `O=C(Nc1ccc(F)cc1)Nc1cccc(Br)c1` the activation factor was 1.74 and the activity change, negative = activation was -73.8% (inactive).
With `CCOC(=O)c1cnn(-c2ccc(Cl)cc2)c1C1CCN(C(=O)OC(C)(C)C)CC1` the activation factor was 1.12 and the activity change, negative = activation was -12.1% (inactive).
